Inconclusive results are not listed. The source holds several records for some structures; these can differ, active in one and inactive in another. Active and inactive are the calls of the source. The calls were made as follows: active = hit-call score of the fitted dose curve at least 0.9, where 1 is the maximum; inconclusive = response in the unintended direction; inactive = score below 0.9.
Experiments:
[1] = molecular target: Collagenase 3 (Homo sapiens) (UniProt P45452); experiment: NVS_ENZ_hMMP13: NovaScreen (NVS) Enzymatic Assay for human Matrix Metalloproteinase-13 (MMP13) (AID 2283182)
Outline: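 Recombinant MMP13 cleaving fluorescent substrate, cell-free, measured 1 h after dosing. Primary duplicate screen at 25 uM; actives tested in concentration-response up to 50 uM; loss of signal relative to DMSO.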

[2] = molecular target: human Matrix Metalloproteinase-2 (MMP2), MMP2 (gene 4313) (UniProt P08253); experiment: NVS_ENZ_hMMP2: NovaScreen (NVS) Enzymatic Assay for human Matrix Metalloproteinase-2 (MMP2) (AID 2283184)
Outline: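 Compounds first screened in duplicate at a single 25 uM, with actives followed up in concentration series. Recombinant human MMP2 cleaves a fluorogenic substrate; fluorescence taken at 1 h, inhibition fitted relative to DMSO.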

[3] = molecular target: human Matrix Metalloproteinase-9 (MMP9), MMP9 (gene 4318) (UniProt P14780); experiment: NVS_ENZ_hMMP9: NovaScreen (NVS) Enzymatic Assay for human Matrix Metalloproteinase-9 (MMP9) (AID 2283190);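 also: cell-free recombinant MMP9 protease activity read by fluorescent substrate signal; active means inhibition seen as loss of fluorescence signal versus DMSO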
Chain of human Matrix Metalloproteinase-9 (MMP9), MMP9 (gene 4318) (P14780 whole entry, looked up): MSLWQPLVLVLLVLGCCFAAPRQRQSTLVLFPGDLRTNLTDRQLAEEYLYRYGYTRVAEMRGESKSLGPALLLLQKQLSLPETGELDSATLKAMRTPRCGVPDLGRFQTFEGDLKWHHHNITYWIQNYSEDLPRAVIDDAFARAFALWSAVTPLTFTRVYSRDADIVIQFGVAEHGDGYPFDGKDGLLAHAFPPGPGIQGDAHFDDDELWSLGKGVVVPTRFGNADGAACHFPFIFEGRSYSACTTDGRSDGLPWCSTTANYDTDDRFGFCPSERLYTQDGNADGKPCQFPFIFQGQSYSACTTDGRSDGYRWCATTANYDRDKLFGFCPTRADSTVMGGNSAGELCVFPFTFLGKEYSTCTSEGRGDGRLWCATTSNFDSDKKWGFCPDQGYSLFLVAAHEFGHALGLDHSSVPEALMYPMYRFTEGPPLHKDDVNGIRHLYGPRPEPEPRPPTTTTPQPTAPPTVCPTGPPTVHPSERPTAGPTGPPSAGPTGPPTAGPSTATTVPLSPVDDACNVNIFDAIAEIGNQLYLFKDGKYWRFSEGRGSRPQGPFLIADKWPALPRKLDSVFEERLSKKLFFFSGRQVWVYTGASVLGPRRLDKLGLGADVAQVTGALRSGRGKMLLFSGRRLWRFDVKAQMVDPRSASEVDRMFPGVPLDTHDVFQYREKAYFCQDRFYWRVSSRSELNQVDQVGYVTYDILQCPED
Outline: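 Screening concentration 25 uM, duplicate wells, then dose series for confirmation. Cell-free enzymatic reaction measured by fluorescence intensity 1 h post-dosing; decreased signal versus DMSO taken as activity.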

[4] = molecular target: human Janus Kinase 2 (Jak2), JAK2 (gene 3717) (UniProt O60674); experiment: NVS_ENZ_hJak2: NovaScreen (NVS) Enzymatic Assay for human Janus Kinase 2 (Jak2) (AID 2283169)
Outline: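 Single-point duplicate screen at 25 uM, with hits run in concentration series to a 50 uM top dose. Substrate-product separation by mobility shift with fluorescence detection, 1 h post-dosing; DMSO baseline.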

[5] = molecular target: Mitogen-activated protein kinase 3 (Homo sapiens) (UniProt P27361); experiment: NVS_ENZ_hMAPK3: NovaScreen (NVS) Enzymatic Assay for human Mitogen-Activated Protein Kinase 3 (MAPK 3) (AID 2283177)
Chain of Mitogen-activated protein kinase 3 (Homo sapiens) (P27361 whole entry, looked up): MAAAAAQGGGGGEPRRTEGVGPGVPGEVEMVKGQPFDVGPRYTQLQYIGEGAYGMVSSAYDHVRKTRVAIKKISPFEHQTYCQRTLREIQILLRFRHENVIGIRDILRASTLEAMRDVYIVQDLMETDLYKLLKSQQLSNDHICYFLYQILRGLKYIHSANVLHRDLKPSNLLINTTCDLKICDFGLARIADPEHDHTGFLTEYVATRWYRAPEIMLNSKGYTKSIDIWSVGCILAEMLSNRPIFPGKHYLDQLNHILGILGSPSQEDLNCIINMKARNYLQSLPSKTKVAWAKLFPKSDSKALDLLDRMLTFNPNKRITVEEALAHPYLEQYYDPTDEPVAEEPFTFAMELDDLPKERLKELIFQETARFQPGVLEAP
Outline: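 Chemicals were first tested in duplicate at 25 uM, with hits re-run as concentration series (max 50 uM). Recombinant enzyme activity, measured 1 h post-dose in a cell-free format, was read by fluorescence/mobility shift relative to DMSO.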

[6] = molecular target: human MET Proto-Oncogene, Receptor Tyrosine Kinase (MET), MET (gene 4233) (UniProt P08581); experiment: NVS_ENZ_hMet: NovaScreen (NVS) Enzymatic Assay for human MET Proto-Oncogene, Receptor Tyrosine Kinase (MET) (AID 2283180)
Outline: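 Hits from a 25 uM duplicate screen were retested in concentration series up to 50 uM. Enzyme activity was measured by fluorescence after electrophoretic separation of product from substrate, 1 h after compound addition, relative to DMSO.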

[7] = molecular target: human Matrix Metalloproteinase-7 (MMP7), MMP7 (gene 4316) (UniProt P09237); experiment: NVS_ENZ_hMMP7: NovaScreen (NVS) Enzymatic Assay for human Matrix Metalloproteinase-7 (MMP7) (AID 2283183)
Outline: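 Compounds first tested at 25 uM in duplicate, then at up to 50 uM in concentration series if active. Protease activity measured by fluorescence intensity 1 h after dosing, with fitting relative to DMSO.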

[8] = molecular target: human Matrix Metalloproteinase-1 (MMP1), MMP1 (gene 4312) (UniProt P03956); experiment: NVS_ENZ_hMMP1: NovaScreen (NVS) Enzymatic Assay for human Matrix Metalloproteinase-1 (MMP1) (AID 2283181)
Chain of human Matrix Metalloproteinase-1 (MMP1), MMP1 (gene 4312) (P03956 whole entry, looked up): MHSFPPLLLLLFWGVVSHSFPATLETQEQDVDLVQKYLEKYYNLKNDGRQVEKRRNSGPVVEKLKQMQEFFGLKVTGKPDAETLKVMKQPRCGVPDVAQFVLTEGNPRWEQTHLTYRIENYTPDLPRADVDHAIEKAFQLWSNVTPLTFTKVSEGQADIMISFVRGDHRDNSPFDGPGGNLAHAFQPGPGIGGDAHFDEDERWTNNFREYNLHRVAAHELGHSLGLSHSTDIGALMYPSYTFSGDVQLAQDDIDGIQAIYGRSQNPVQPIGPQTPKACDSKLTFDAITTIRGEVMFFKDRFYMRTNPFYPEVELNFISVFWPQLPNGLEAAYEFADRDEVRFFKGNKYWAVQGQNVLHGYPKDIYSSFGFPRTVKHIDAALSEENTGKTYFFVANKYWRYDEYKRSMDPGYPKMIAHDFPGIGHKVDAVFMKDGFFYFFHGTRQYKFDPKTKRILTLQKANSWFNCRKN
Outline: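 Cell-free fluorescent substrate assay of human MMP1, read after 1 h. A single 25 uM duplicate screen was followed by concentration series to a maximum of 50 uM for actives meeting threshold; inhibition analysed against DMSO baseline.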

[9] = molecular target: human Phosphodiesterase 10 (PDE10), PDE10A (gene 10846) (UniProt Q9Y233); experiment: NVS_ENZ_hPDE10: NovaScreen (NVS) Enzymatic Assay for human Phosphodiesterase 10 (PDE10) (AID 2283195)
Outline: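 Readout is fluorescence intensity following electrophoretic mobility-shift separation, 1 h after dosing of isolated PDE10A protein. Hits meeting a preset threshold at 25 uM went to concentration series (max 50 uM), analysed relative to DMSO.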

[10] = molecular target: human Phosphodiesterase 5 (PDE5), PDE5A (gene 8654) (UniProt O76074); experiment: NVS_ENZ_hPDE5: NovaScreen (NVS) Enzymatic Assay for human Phosphodiesterase 5 (PDE5) (AID 2283194)
Outline: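 Screening began in duplicate at 25 uM, with actives taken into concentration-response. Enzyme activity of recombinant PDE5 toward its substrate was measured at 1 h by fluorescence mobility-shift detection, relative to DMSO controls.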

[11] = molecular target: human Protein Phosphatase, Mg2+/Mn2+ Dependent 1A (PPM1A), PPM1A (gene 5494) (UniProt P35813); experiment: NVS_ENZ_hPPM1A: NovaScreen (NVS) Enzymatic Assay for human Protein Phosphatase, Mg2+/Mn2+ Dependent 1A (PPM1A) (AID 2283198)
Outline: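 Primary screen in duplicate at 25 uM, with actives then titrated to a maximum of 50 uM. Recombinant PPM1A dephosphorylation of fluorescent substrate measured at 1 h, with substrate and product separated by mobility shift; inhibition fitted against DMSO.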

[12] = molecular target: human Protein Tyrosine Phosphatase Non-receptor Type 1 (PTPN1), PTPN1 (gene 5770) (UniProt P18031); experiment: NVS_ENZ_hPTPN1: NovaScreen (NVS) Enzymatic Assay for human Protein Tyrosine Phosphatase Non-receptor Type 1 (PTPN1) (AID 2283201)
Chain of human Protein Tyrosine Phosphatase Non-receptor Type 1 (PTPN1), PTPN1 (gene 5770) (P18031 whole entry, looked up): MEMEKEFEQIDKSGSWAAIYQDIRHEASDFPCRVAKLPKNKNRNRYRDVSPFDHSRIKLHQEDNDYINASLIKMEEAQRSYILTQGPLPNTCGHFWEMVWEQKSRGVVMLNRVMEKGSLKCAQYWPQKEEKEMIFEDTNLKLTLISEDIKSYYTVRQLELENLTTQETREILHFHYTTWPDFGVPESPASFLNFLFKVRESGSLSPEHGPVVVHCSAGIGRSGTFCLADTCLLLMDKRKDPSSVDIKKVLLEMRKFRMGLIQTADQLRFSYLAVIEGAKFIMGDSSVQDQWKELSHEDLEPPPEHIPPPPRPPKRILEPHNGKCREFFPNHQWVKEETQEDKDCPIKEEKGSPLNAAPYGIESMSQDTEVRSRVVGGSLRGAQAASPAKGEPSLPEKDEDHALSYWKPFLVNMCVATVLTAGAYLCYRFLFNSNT
Outline: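 Chemicals were first tested in duplicate at 25 uM, and those passing threshold went on to singleton concentration series topping at 50 uM. Recombinant enzyme, specific substrate, product separated by mobility shift, fluorescence read at 1.33 h; activity loss relative to DMSO.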

[13] = molecular target: Tyrosine-protein phosphatase non-receptor type 12 (Homo sapiens) (UniProt Q05209); experiment: NVS_ENZ_hPTPN12: NovaScreen (NVS) Enzymatic Assay for human Protein Tyrosine Phosphatase Non-receptor Type 12 (PTPN12) (AID 2283204)
Outline: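 Single-concentration duplicates (25 uM) preceded singleton concentration-response up to 50 uM for chemicals passing threshold. Cell-free recombinant PTPN12 activity was read 1.33 h after dosing via fluorescence after mobility-shift separation; loss of signal versus DMSO.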

[14] = molecular target: Tyrosine-protein phosphatase non-receptor type 13 (Homo sapiens) (UniProt Q12923); experiment: NVS_ENZ_hPTPN13: NovaScreen (NVS) Enzymatic Assay for human Protein Tyrosine Phosphatase Non-receptor Type 13 (PTPN13) (AID 2283205)
Chain of Tyrosine-protein phosphatase non-receptor type 13 (Homo sapiens) (Q12923 whole entry, looked up): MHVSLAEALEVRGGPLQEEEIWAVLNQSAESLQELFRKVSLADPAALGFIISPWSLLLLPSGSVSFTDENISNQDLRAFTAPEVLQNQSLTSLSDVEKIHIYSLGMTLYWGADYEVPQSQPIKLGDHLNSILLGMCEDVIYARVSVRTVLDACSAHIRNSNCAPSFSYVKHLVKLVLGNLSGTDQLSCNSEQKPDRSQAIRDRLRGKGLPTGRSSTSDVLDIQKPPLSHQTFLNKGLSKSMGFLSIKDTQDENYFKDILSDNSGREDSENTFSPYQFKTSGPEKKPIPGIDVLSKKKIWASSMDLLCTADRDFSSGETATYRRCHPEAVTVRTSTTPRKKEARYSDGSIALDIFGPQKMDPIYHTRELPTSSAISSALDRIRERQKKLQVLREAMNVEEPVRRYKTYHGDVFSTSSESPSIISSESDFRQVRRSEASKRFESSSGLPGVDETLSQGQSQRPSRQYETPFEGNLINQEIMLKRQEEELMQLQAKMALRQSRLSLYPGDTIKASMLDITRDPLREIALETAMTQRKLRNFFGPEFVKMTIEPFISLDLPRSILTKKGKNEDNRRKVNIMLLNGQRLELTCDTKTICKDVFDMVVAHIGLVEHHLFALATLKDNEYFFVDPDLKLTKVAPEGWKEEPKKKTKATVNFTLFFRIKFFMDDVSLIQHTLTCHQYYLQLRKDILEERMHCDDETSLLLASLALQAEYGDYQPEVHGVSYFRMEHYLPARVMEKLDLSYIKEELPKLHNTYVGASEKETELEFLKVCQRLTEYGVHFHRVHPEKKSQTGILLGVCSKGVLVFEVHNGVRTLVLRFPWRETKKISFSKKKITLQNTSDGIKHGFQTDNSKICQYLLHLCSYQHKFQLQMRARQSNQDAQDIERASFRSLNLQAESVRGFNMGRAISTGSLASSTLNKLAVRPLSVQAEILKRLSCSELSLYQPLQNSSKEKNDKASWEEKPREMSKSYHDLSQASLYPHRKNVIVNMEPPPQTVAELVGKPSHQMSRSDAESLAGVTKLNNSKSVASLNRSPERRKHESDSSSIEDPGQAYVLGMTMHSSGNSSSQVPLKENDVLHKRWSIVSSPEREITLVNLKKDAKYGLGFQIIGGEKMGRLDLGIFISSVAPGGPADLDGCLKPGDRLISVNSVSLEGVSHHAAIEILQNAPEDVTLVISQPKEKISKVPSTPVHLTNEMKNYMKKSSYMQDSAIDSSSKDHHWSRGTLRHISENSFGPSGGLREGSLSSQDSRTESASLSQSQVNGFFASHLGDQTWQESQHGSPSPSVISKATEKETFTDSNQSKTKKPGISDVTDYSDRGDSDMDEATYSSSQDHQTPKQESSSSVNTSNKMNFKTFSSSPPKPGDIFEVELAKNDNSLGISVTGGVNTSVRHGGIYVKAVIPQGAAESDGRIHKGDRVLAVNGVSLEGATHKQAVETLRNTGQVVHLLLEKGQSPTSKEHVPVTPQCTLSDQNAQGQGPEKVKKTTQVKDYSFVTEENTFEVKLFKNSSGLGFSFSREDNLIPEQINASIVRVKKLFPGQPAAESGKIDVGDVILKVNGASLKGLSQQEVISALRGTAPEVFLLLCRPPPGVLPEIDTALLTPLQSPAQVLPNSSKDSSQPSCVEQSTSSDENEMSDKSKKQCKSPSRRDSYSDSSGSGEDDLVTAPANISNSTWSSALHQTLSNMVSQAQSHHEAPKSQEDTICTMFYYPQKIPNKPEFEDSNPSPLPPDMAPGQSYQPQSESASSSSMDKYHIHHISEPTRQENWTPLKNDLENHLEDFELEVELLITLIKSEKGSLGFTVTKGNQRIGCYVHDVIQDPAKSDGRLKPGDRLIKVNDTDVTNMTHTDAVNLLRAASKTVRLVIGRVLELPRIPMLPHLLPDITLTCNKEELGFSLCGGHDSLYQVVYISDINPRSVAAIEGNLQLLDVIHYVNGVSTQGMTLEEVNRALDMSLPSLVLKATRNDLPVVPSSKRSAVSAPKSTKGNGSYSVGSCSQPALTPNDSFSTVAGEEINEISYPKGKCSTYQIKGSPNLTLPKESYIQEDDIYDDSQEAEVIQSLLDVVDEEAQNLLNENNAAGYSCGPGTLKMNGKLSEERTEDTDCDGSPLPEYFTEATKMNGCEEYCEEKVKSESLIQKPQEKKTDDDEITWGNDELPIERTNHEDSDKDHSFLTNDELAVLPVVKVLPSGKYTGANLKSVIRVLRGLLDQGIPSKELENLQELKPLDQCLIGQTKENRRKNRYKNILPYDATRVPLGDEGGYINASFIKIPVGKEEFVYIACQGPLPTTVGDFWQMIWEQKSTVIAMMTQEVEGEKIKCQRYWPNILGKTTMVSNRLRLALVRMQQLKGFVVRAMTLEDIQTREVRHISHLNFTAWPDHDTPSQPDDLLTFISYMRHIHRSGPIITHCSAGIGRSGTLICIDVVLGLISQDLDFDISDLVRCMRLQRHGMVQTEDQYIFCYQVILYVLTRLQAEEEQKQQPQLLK
Outline: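 Screened first at a single 25 uM in duplicate; compounds passing the threshold (e.g. 30% inhibition) were rerun in concentration series, top 50 uM. Recombinant enzyme, fluorescent substrate, mobility-shift separation, 0.5 h read. Data fitted as inhibition relative to DMSO.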

[15] = molecular target: human Matrix Metalloproteinase-3 (MMP3), MMP3 (gene 4314) (UniProt P08254); experiment: NVS_ENZ_hMMP3: NovaScreen (NVS) Enzymatic Assay for human Matrix Metalloproteinase-3 (MMP3) (AID 2283185)
Outline: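 Fluorescent substrate turnover by recombinant MMP3 read after 1 h, signal loss scored against DMSO. Compounds first run in duplicate at 25 uM single dose, then actives confirmed by concentration series.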

[16] = molecular target: human Phosphoinositide 3-kinase alpha (PI3Ka), PIK3CA (gene 5290) (UniProt P42336); experiment: NVS_ENZ_hPI3Ka: NovaScreen (NVS) Enzymatic Assay for human Phosphoinositide 3-kinase alpha (PI3Ka) (AID 2283196)
Outline: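 Duplicate single-point screen (25 uM), then singleton dose-response (max 50 uM) for compounds meeting the threshold. Cell-free kinase reaction, 1 h; fluorescent mobility-shift readout.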

[17] = molecular target: human p21 Activated Kinase 4 (PAK4), PAK4 (gene 10298) (UniProt O96013); experiment: NVS_ENZ_hPAK4: NovaScreen (NVS) Enzymatic Assay for human p21 Activated Kinase 4 (PAK4) (AID 2283189)
Chain of human p21 Activated Kinase 4 (PAK4), PAK4 (gene 10298) (O96013 whole entry, looked up): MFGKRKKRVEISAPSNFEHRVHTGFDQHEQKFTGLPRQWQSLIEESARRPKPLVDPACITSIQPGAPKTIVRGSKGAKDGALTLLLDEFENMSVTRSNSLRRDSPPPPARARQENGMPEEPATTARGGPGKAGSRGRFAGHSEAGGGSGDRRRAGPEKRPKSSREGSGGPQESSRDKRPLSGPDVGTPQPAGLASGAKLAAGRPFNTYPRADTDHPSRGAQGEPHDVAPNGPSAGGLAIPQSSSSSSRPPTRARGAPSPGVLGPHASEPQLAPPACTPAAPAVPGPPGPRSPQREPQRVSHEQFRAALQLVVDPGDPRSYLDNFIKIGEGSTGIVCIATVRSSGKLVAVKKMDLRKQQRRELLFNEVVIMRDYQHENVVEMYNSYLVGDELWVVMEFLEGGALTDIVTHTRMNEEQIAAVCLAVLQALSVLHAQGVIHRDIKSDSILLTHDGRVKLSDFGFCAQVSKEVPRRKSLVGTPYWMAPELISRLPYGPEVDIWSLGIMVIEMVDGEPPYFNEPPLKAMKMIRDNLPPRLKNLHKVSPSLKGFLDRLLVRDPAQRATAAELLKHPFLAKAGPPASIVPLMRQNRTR
Outline: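 Extracted PAK4 enzyme activity read by fluorescence with mobility-shift separation 1 h after chemical addition. Duplicate single-concentration screen at 25 uM, DMSO as negative control.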

[18] = molecular target: human Phosphodiesterase 4A1 (PDE4A1), PDE4A (gene 5141) (UniProt P27815); experiment: NVS_ENZ_hPDE4A1: NovaScreen (NVS) Enzymatic Assay for human Phosphodiesterase 4A1 (PDE4A1) (AID 2283191)
Outline: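 Fluorescent substrate turnover by recombinant PDE4A1 read after 1 h by mobility-shift separation. Primary duplicate screen at 25 uM; hits retested in concentration series with a 50 uM maximum, relative to DMSO.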

[19] = molecular target: Serine/threonine-protein phosphatase PP1-alpha catalytic subunit (Homo sapiens) (UniProt P62136); experiment: NVS_ENZ_hPPP1CA: NovaScreen (NVS) Enzymatic Assay for human Protein Phosphatase 1 Aatalytic subunit Alpha (PPP1CA) (AID 2283200)
Outline: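 Chemicals were first screened in duplicate at 25 uM, and those passing threshold (e.g. 30% inhibition) were run as concentration series to 50 uM. Cell-free recombinant protein, 1.33 h read, fluorescent substrate/product mobility-shift detection, normalised to DMSO.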

Which AC50 [1] does the source give for COc1cc(-c2ccc(N)c(OC)c2)ccc1N here?
Its AC50 is 17.9 µM (active).

What about the AC50 [2] of the same compound?
Its AC50 is 7.86 µM (active).

What about the AC50 [3] of the same compound?
The AC50 was 15.7 µM (active).

And the outcome [3]?
The outcome was “inactive”.

Cn1sc(Cl)cc1=O was tested. Which outcome [4] did it give?
Its outcome is “inactive”.

And the outcome [5]?
Its outcome is “inactive”.

CN(C)P(=O)(N(C)C)N(C)C was tested. Which AC50 [3] did it give?
The AC50 was 6.94 µM (active).

For CCOC(=O)/C=C(C)/C=C/C[C@@H](C)CCCC(C)C, which outcome [3] is on record?
Its outcome is “inactive”.

CC(C)(C)c1cc(O)ccc1O was tested. Which outcome [6] did it give?
Its outcome is “inactive”.

How did the AC50 [7] turn out when O=C1C2(Cl)C3(Cl)C4(Cl)C(Cl)(Cl)C5(Cl)C3(Cl)C1(Cl)C5(Cl)C24Cl (stereo not drawn) was run?
The AC50 was 5.85 µM (active).

With O=C(O)C(Cl)(Cl)Cl as the compound, how does the outcome [8] read?
The outcome was “inactive”.

Which outcome [9] does the source give for O=Cc1cccc(Oc2ccccc2)c1 here?
The outcome was “inactive”.

How did the outcome [5] turn out when C[C@@H]1C[C@@H]([C@H](O)CC2CC(=O)NC(=O)C2)C(=O)[C@@H](C)C1 was run?
The outcome was “inactive”.

Which AC50 [3] does the source give for ClC1=C(Cl)[C@]2(Cl)[C@H]3[C@H]([C@H]4C=C[C@H]3C4)[C@@]1(Cl)C2(Cl)Cl here?
The AC50 was 102 µM (active).

CC(=O)[O][Hg][c]1ccccc1 was tested. Which AC50 [8] did it give?
The AC50 was 6.38 µM (active).

And the outcome [10]?
The outcome was “inactive”.

What about the outcome [11] of the same compound?
Its outcome is “inactive”.

What about the AC50 [12] of the same compound?
Its AC50 is 9.68 µM (active).

And the AC50 [13]?
Its AC50 is 16 µM (active).

What about the AC50 [14] of the same compound?
The AC50 was 5.38 µM (active).

What does the source list for O=C(O)C(F)(F)C(F)(F)C(F)(F)C(F)(F)C(F)(F)C(F)(F)C(F)(F)C(F)(F)C(F)(F)C(F)(F)F?
AC50 [1]: 23.3 µM (active); AC50 [2]: 21.9 µM (active); AC50 [15]: 10.3 µM (active)

Nc1cccc(Cl)c1 was tested. Which AC50 [3] did it give?
Its AC50 is 0.226 µM (active).

C=C(C)C(=O)[O][Sn]([CH2]CCC)([CH2]CCC)[CH2]CCC was tested. Which AC50 [8] did it give?
Its AC50 is 3.07 µM (active).

With Nc1ccc(-c2ccc(N)c(Cl)c2)cc1Cl as the compound, how does the AC50 [3] read?
Its AC50 is 0.597 µM (active).

And the outcome [16]?
Its outcome is “inactive”.

Which outcome [9] does the source give for CC(C)c1ccc(CO)cc1 here?
Its outcome is “inactive”.

How did the outcome [17] turn out when C[C@]12CCC(=O)C[C@@H]1CC[C@@H]1[C@@H]2CC[C@]2(C)[C@@H](O)CC[C@@H]12 was run?
Its outcome is “inactive”.

NC(=S)Nc1ccccc1 was tested. Which AC50 [3] did it give?
The AC50 was 29.4 µM (active).

How did the outcome [3] turn out when Clc1ccc(C2(Cn3cncn3)CC(Br)CO2)c(Cl)c1 (stereo not drawn) was run?
Its outcome is “inactive”.

Which outcome [8] does the source give for CCN1CCC2(CC1)COc1cc3c(cc12)N(C(=O)c1ccc(-c2ccc(-c4nnc(C)o4)cc2C)cc1)CC3 here?
Its outcome is “inactive”.

And the AC50 [3]?
Its AC50 is 4.37 µM (active).

And the AC50 [18]?
Its AC50 is 10.2 µM (active).

And the outcome [10]?
The outcome was “inactive”.

CC12CC1(C)C(=O)N(c1cc(Cl)cc(Cl)c1)C2=O (stereo not drawn) was tested. Which AC50 [5] did it give?
The AC50 was 40.6 µM (active).

Which AC50 [3] does the source give for O=C(OC1CCCCC1)c1ccccc1C(=O)OC1CCCCC1 here?
Its AC50 is 1.86 µM (active).

With CC(C)(OO)c1ccccc1 as the compound, how does the outcome [17] read?
The outcome was “inactive”.

Which outcome [10] does the source give for CC(C)(C)CC(C)(C)c1ccc(O)cc1 here?
The outcome was “inactive”.

For CCC(C)(C)c1ccc(O)c(C(C)(C)CC)c1, which outcome [19] is on record?
Its outcome is “inactive”.

O=C(Nc1ccc2[nH]ccc2c1)c1cc2cc(F)ccc2n1Cc1cccc(F)c1 was tested. Which outcome [12] did it give?
Its outcome is “inactive”.

CCOC(=O)Nc1cccc(OC(=O)Nc2ccccc2)c1 was tested. Which outcome [13] did it give?
The outcome was “inactive”.

How did the outcome [14] turn out when CC(C)(c1ccccc1)c1ccc(O)c(C(C)(C)c2ccccc2)c1 was run?
Its outcome is “inactive”.
